The panel holds about 83,000 compounds, 20% with a hit somewhere; the sample as a whole holds those more often.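 Cell lines were cultured in 96-well plates, exposed to a single compound concentration, and assessed for percent growth 48 hours later.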 Unmarked numbers belong to inactive results. Active and inactive are the calls of the source. How the source made its calls: active means growth percent below 10; inactive means the rest.
system: SNB-75 CNS; experiment: NCI-60 one-dose screen, 48 h (100 = growth as untreated, 0 = no growth, -100 = all killed); conditions: 10 µM unless noted

In the case of `COC(=O)c1oc2c(C(=O)/C=C/c3ccc(OC)cc3)c(OCCN3CCOCC3)ccc2c1C`, the growth was -26.8% (active).
With `Nc1ncnc2c1c(C(F)(F)F)cn2[C@@H]1O[C@H](CO)[C@@H](O)[C@H]1O` the growth was -35.1% (active).
With `COc1ccc2c(c1)OC(N)=C(C#N)C2c1ccc(F)cc1` (stereo not given) the growth was 8.49% (active).
In the case of `CC(C)(C)NCC(O)COc1c(Br)c(Br)c(Br)c2c1OC(C)(C)C2` (stereo not given), the growth was 5.77% (active).

Compared with `CN(C)c1ccc(/C=N/n2c(-c3cc(F)c(Cl)cc3Cl)nn(CN3CCOCC3)c2=S)cc1`, `COc1ccc(/C=C/C(=O)c2ccc(-n3cc(CN4CCN(c5cc6c(cc5F)c(=O)c(C(=O)O)cn6C5CC5)CC4)nn3)cc2)cc1OC` is lower in growth: 97.7% for the first, 65.5% for the second.

First: CS(=O)(=O)OCC(COS(C)(=O)=O)C(c1ccccc1)c1ccccc1
Second: O=C1C(Cl)=C(Nc2ccccc2)C(=O)C(Cl)=C1Nc1ccccc1
The growth of the first is lower: 96.2% for the first, 113% for the second.

Compared with `Cc1nccc2c3ccc(OCc4cn(Cc5ccc(Br)cc5)nn4)cc3n(CCCc3ccccc3)c12`, `O=C(Nc1ccc(-n2ccc3c(NC(=O)c4ccccc4)ncnc32)cc1)Nc1ccc(Cl)c(C(F)(F)F)c1` is higher in growth: 42.3% for the first, 53.5% for the second.

Compared with `[2H]c1nc(Nc2ncc(F)c(-c3cc(F)c4nc(C)n(C(C)C)c4c3)n2)c([2H])c([2H])c1CN1CCN(CC)CC1`, `COc1ccc(-c2c(C#N)cnc(N)c2-c2nc3cc(C)c(C)cc3[nH]2)cc1` is higher in growth: 26.5% for the first, 84.2% for the second.

Compared with `COc1cc(/C=C2/Oc3cc4occc4c(OC)c3C2=O)ccc1OCC(=O)Nc1ccncc1`, `COc1ccc(-c2nnc(SCC(=O)Nc3ccc(C(=O)/C=C/c4ccccc4)cc3)o2)cc1OC` is lower in growth: 96.5% for the first, 92.8% for the second.

Compared with `CCCCCCCCCCCCCCCCNc1ccccc1`, `O=C(O)c1cc2ccccc2cc1Nc1ccccc1` is lower in growth: 107% for the first, 102% for the second.

`O=C(Nc1ccc(-n2ccc3c(NC(=O)c4ccccc4)ncnc32)cc1)c1cccc(C(F)(F)F)c1` and `O=C(Nc1ccc(-n2cc(-c3ccncc3)c(-c3ccc(O)c(Cl)c3)n2)cc1)c1cc(C(F)(F)F)cc(C(F)(F)F)c1` are the same in growth: 63.9% for the first, 63.9% for the second.

Compared with `COc1ccc(/C(Cl)=N/N=C(\Cl)c2cc(OC)c(OC)c(OC)c2)cc1OC(C)=O`, `COc1ccc(Cn2cc3c(c2-c2cc(OC)c(OC)c(OC)c2)CCc2c(CO)noc2-3)cc1` is lower in growth: 78.7% for the first, 40% for the second.

Compared with `CCn1c(C)nc([N+](=O)[O-])c1Sc1nc(N)nc2nc[nH]c12`, `COc1ccc(Cl)cc1NC(=O)c1cc2c([nH]1)-c1nc(NC(=O)C(C)C)sc1CC2` is higher in growth: 44.7% for the first, 92.2% for the second.

Going from `Cc1cn(C2CC(N=[N+]=[N-])C(COP(=O)(O)OP(=O)(O)OP(=O)(O)O)O2)c(=O)[nH]c1=O` (stereo not given) to `CCC(N)(C(=O)O)c1ccc(F)cc1` (stereo not given), the growth rises from 85.3% to 113%.

First: COc1cc(/C=C\c2cc(/C=C\c3ccc(O)c(OC)c3)n(C(=O)CNc3ccccc3OC)n2)ccc1O
Second: COc1cc(C(=O)N2CCN(C(=O)c3cc(OC)c(OCc4ccccc4)cc3N)CC2)c(N)cc1OCc1ccccc1
The growth of the first is lower: 61.6% for the first, 108% for the second.

Compared with `O=C(/C=C/c1ccco1)c1cccc(Nc2nc(Nc3ccccc3)nc(Nc3ccccc3)n2)c1`, `Nc1ccc(S(=O)(=O)Nc2ccnn2-c2ccccc2)cc1` is higher in growth: 60.2% for the first, 106% for the second.

Going from `CN(C)CCCOc1c(Br)cc(/C=C/C(=O)N(C)CCc2cc(Br)c(OCCCN(C)C)c(Br)c2)cc1Br` to `COc1ccc(Cl)cc1NC(=O)c1cc2c([nH]1)-c1nc(NC(=O)C(C)(C)C)sc1CC2`, the growth falls from 73.3% to 50.5%.

Going from `CC1CCC(C(C)C)C(NN)C1` (stereo not given) to `C[C@]12CC[C@@H]3c4ccc(O)c(N)c4CC[C@H]3[C@@H]1CC[C@@H]2O`, the growth falls from 103% to 94.3%.

Going from `Cl[C@@H]1CCO[C@H](c2cc3ccccc3c3ccccc23)C1` to `COc1ccc(-c2nn(-c3ccc(NC(=O)c4ccc(Cl)c(C(F)(F)F)c4)cc3)cc2-c2ccncc2)cc1Cl`, the growth falls from 103% to 31.1%.

In the case of `C=C(C)[C@@H]1C/C=C(\COC(=O)[C@H](OC(C)=O)C(NC(=O)c2ccccc2)c2ccccc2)CC[C@H]2O[C@]2(C)CC/C=C(\C)CC1` (stereo not given in full), the growth was 57.5% [5 µM].

From PubChem BioAssay (NCI)
